Here are results for 21 compounds from PubChem BioAssay (Tox21).

Assay [1] is described as follows: cAMP Responsive Elements (CRE) small molecule antagonists, cell-based qHTS assay: qHTS cell viability counter screen (AID 2060913). Also: nearly all actives have a fitted effect of over 40% in size. In short, it runs like this: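 CRE-bla HEK293T cells were seeded in assay medium with 10% dialyzed FBS, incubated 18 hrs at 37 C, then exposed to compounds plus 0.25 uM final NKH477 for 3 hrs. Viability was read by CellTiter-Glo luminescence after 30 min, in the same wells.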

Assay [2] in a line: cAMP Responsive Elements (CRE) small molecule agonists, cell-based qHTS assay: qHTS cell viability counter screen (AID 2060914). Also: nearly all actives have a fitted effect of over 50% in size. In short, it runs like this: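 Luminescence read-out (CellTiter-Glo, 30 min RT) of ATP-based viability in CRE-bla HEK 293T cells, run in the same wells as the β-lactamase reporter assay after 3 h compound treatment at 37 °C.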
In general terms: In qHTS, concentration-response curves come from the screen itself.

Records with an inconclusive call do not appear. Where a call stands in place of a potency, no number is given. The source made the active and inactive calls. Calls follow the shape of the dose curve; as a rule, active = well fitted cell-killing curve with a large enough effect in the repeat runs; inconclusive = weak or mixed curves, or effect the other way; inactive = flat fitted curve, though single readings scatter.

As to `N#Cc1ccccn1`, the Potency result in assay [1] and in assay [2] was “inactive” each time.
For `c1ccc(N=Nc2ccccc2)cc1`, the Potency entry in assay [1] and in assay [2] was “inactive” each time.
On to `CCOC(=O)c1ccccc1C(=O)OCC`, for which the Potency result in assay [1] and in assay [2] was “inactive” in each case.
`COC(=O)c1ccc(CBr)cc1`: the Potency result in assay [1] and in assay [2] was “inactive” each time.
In the case of `O=C(Nc1ccccc1)N(Cc1ccc(Cl)cc1)C1CCCC1`, the Potency entry in assay [1] and in assay [2] was “inactive” each time.
With `ClCc1ccccc1Cl`, the Potency entry in assay [1] and in assay [2] was “inactive” throughout.
As for `NCCc1cc(O)c(O)cc1O`, the Potency entry in assay [1] and in assay [2] was “inactive” each time.
For the compound `CC[C@@H](CO)NC(=O)[C@@H]1C=C2c3cccc4c3c(cn4C)C[C@H]2N(C)C1`, the Potency result in assay [1] and in assay [2] was “inactive” each time.
Consider `O=C(N[C@H]1CN2CCC1CC2)c1ccc2c(c1)OCCO2`, for which the Potency result in assay [1] and in assay [2] was “inactive” each time.
As to `CN1CCC(O)(c2ccc(F)cc2)C(C(=O)c2ccc(F)cc2)C1` (configuration not stated), the Potency result in assay [1] and in assay [2] was “inactive” each time.
As to `CCOC(=O)C1(c2ccccc2)CCN(CCc2ccc(N)cc2)CC1`, the Potency result in assay [1] and in assay [2] was “inactive” in each case.
With `CCCCCCCCCCBr`, the Potency result in assay [1] and in assay [2] was “inactive” in each case.
Consider `OC(Cc1ccccc1Cl)(Cn1[nH]cnc1=S)C1(Cl)CC1` (configuration not stated), for which the Potency entry in assay [1] and in assay [2] was “inactive” throughout.
With `O=C1C(Cl)=C(Cl)C(=O)c2ccccc21`, the Potency entry in assay [1] and in assay [2] was “inactive” in each case.
As for `CCc1cc2c(s1)-n1c(C)nnc1CN=C2c1ccccc1Cl`, the Potency entry in assay [1] and in assay [2] was “inactive” throughout.
For `CN(C)c1ccc(N=Nc2ccccc2)cc1`, the Potency result in assay [1] and in assay [2] was “inactive” each time.
For the compound `c1cc[c]([Sb]([c]2ccccc2)[c]2ccccc2)cc1`, the Potency result in assay [1] and in assay [2] was “inactive” in each case.
For the compound `C[N+]1(C)CCCCC1`, the Potency entry in assay [1] and in assay [2] was “inactive” throughout.
With `CCC1(CC)C(=O)NC(=O)NC1=O`, the Potency result in assay [1] and in assay [2] was “inactive” each time.
For `Oc1ccccc1-c1ccccc1`, the Potency entry in assay [1] and in assay [2] was “inactive” throughout.
As for `O=C(O)C(Cl)(Cl)Br`, the Potency entry in assay [1] and in assay [2] was “inactive” in each case.
